# An excerpt weighted towards active compounds, which were near 4.6% of everything screened.
# D1 agonist: agonists of human D1 dopamine receptor; 360,000 tested, 1% active; HEK293 T-REx D1 cells, calcium flux, agonist mode; AID 504660; activation, % at 2 µM; P21728; note: 0% is about no effect
#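 Tetracycline-induced HEK293 TREx D1 cells, force-coupled to calcium signalling, were dye-loaded with a no-wash calcium kit. Compound was pin-added after a 10 s baseline. Fluorescence was read kinetically at 1 cycle/s for 180 s, with calcium rises flagged as agonism.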
# D1 antag: antagonists of human D1 dopamine receptor | HEK293 TREx D1 cells, calcium flux, dopamine EC80; stronger effect = lower value | 360,000 tested, 3.2% active | P21728 | activity change, negative = inhibition, % at 10 µM; in the data active = activity change below about -30%; note: % is set by controls: 0 for no effect and ±100 for the full control effect
#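 Tetracycline-induced HEK293 T-REx cells with force-coupled D1 receptor were loaded with a no-wash calcium dye. Compound was added after a 10 s baseline and read kinetically for 180 s; EC80 dopamine was then added and calcium flux followed another 180 s.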
# TRHR ag: agonists of human TRH receptor; TRHR cells, calcium flux fluo-8, FDSS agonist mode; 360,000 tested, 0.18% active; activation, % at 2 µM; P34981; note: 0% is about no effect
# Target sequence (P34981 whole entry, looked up): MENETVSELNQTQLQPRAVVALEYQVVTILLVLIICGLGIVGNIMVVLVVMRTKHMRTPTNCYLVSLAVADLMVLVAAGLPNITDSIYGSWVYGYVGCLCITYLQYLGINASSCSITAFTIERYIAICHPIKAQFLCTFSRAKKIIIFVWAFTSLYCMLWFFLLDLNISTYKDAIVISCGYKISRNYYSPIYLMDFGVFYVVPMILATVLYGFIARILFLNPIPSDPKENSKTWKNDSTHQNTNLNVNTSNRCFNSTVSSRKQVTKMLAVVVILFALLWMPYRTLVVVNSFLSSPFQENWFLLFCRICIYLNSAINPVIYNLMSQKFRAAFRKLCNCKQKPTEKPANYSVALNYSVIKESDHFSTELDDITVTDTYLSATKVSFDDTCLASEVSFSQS
#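 In this calcium-flux screen, cells bearing human TRHR are dye-loaded with fluo-8, baselined for 10 cycles, then exposed to library compounds; positive kinetic calcium responses during the agonist phase mark hits, with TRH as control.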
# TRHR enhancer: TRH receptor (human) allosteric enhancement. P34981. TRHR cells, fluo-8 calcium fluorescence, EC20 TRH enhancement. enhancement, % at 2 µM. 360,000 tested, 0.66% active; in the data active = enhancement above about 30%; note: 0% is about no effect
#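 Enhancer read-out: after compound pinning and an initial kinetic agonist-mode read, an EC20 of TRH (10 nM final) was injected and fluo-8 calcium signal (Ex 480/Em 530) followed at 1 s/cycle for 100 cycles in TRHR-expressing cells.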
# D1 potentiator: enhances dopamine response at the human D1 receptor; P21728; HEK293 TREx D1 cells, calcium flux, dopamine EC20 potentiation; potentiation, % at 10 µM; 360,000 tested, 0.036% active; AID 504651; in the data active = potentiation above about 30%; note: 0% is about no effect
# * = called active by the depositor; . = no result given. Cut-off read from the data, not from the text of the source, unless noted: active = activation above about 30%; inactive = the rest.
SMILES,D1 agonist,D1 antag,TRHR ag,TRHR enhancer,D1 potentiator
O=C(Oc1ccc(-c2nnco2)cc1)c1ccc(Br)o1,8.5,9.1,-0.5,-2.1,-2.6
COc1ccc(OC)c2c1sc(=NC(=O)C1CCCCC1)n2C,2.2,-7.9,0.2,-4.7,-0.4
Cc1cccc(C(=O)Nc2cc3nn(-c4ccc(C(C)C)cc4)nc3cc2C)c1,-0.3,2.9,-0.1,2.4,0.1
Cc1onc(-c2ccccc2)c1C(=O)OCC(=O)NC(C)c1ccc(Cl)cc1 (stereo not given),71.4*,-10.0,3.6,-3.3,.
Cc1ccsc1CCN1C(=O)N(c2ccc(F)cc2)C(=O)C1CC(=O)Nc1ccccc1 (stereo not given),3.7,-30.5*,0.3,-8.3,-4.3
CCCCNC(=O)c1ccc(SCC(=O)N(CC)CC)c([N+](=O)[O-])c1,1.4,0.7,-0.8,-4.1,6.0
O=C(NCC(c1ccccc1Cl)N1CCCC1)C1CCN(C(=O)Nc2ccccc2)CC1 (stereo not given),-1.1,21.9,0.2,0.7,-1.9
Cc1ccc(-c2ccc(/C=C(\C#N)C(=O)Nc3cc(C)nn3-c3ccccc3)o2)cc1,60.7*,-24.6,17.2,-2.3,-8.1
CCC1CCCCN1C(=O)COC(=O)c1cc2ccccc2cc1O (stereo not given),14.9,-32.2*,-0.4,-1.3,-8.8
Clc1ccc(CNc2ncccn2)cc1,1.9,6.9,-0.6,-3.0,-1.9
CCCCCNS(=O)(=O)c1cc2c3c(c1)CCC(=O)N3CCC2,15.1,-30.3*,-0.3,9.0,-9.8
OC(CN1CCCCC1)Cn1c2ccccc2c2ccccc21 (stereo not given),15.7,4.8,2.3,-0.8,-6.2
COc1ccccc1CNC(=O)CCCn1c(=O)c2cccn2c2ccccc21,26.5,-36.2*,-0.5,-8.3,-4.0
CCCNC(=O)OCCC12CC3CC(CC(C3)C1)C2,33.4*,-6.4,5.9,-1.8,-2.8
Cc1cc(OCC(=O)N2CCN(c3ccc(F)cc3)CC2)c2c(C)cc(=O)oc2c1,-0.2,-32.7*,0.0,2.7,-3.1
COc1ccc(C(=O)OCCCN(C)C)cc1OC,3.2,-3.2,0.2,0.8,1.1
O=C(Nc1ccc(N2CCCCC2)c(Cl)c1)c1ncn[nH]1,39.2*,1.5,-0.5,12.0,1.1
Cc1ccc(CCNc2ncnc3onc(C)c23)cc1,22.4,-36.2*,-0.9,-8.6,-8.5
COc1ccc(OC)c(CN(CCN2CCOCC2)C(=O)Nc2cccc(Cl)c2)c1,2.3,-31.2*,0.6,-1.3,-0.3
COc1nccnc1NS(=O)(=O)c1ccc(NC(=S)NC(=O)/C=C/c2ccc(F)cc2)cc1,-1.9,-37.8*,-0.9,-7.5,-15.7
CCOC(=O)c1sc(NC(=O)CSc2n[nH]c(-c3ccccc3)n2)c(C#N)c1C,25.9,-36.3*,-0.2,-5.8,-1.9
Cc1cc(C(F)F)n2ncc(C(=O)NCc3ccccc3F)c2n1,1.7,-31.9*,-0.3,-5.4,-4.5
COc1cc(CN(C(=O)c2ccco2)C2CCS(=O)(=O)C2)cc(OC)c1OC (stereo not given),-0.1,8.9,-0.4,-7.1,-1.3
CCCCNC(=S)NC(=O)c1ccc([N+](=O)[O-])cc1,3.3,-46.1*,0.0,1.7,-6.5
Cc1ccc2cc(CN(CC(C)C)C(=O)C3CCCO3)c(=O)[nH]c2c1 (stereo not given),0.2,10.6,0.2,-2.5,-5.0
SMILES,D1 agonist,D1 antag,TRHR ag,TRHR enhancer,D1 potentiator
N#Cc1cc(Cl)c(N2CCOCC2)cc1C#N,3.4,.,0.6,-3.2,-2.0
CN1N=C(C(=O)Nc2ccc3c(c2)CCC3)CCC1=O,1.2,-32.2*,0.2,-1.0,-3.3
Cc1cc(Cl)ccc1OCC(=O)Nc1ccccc1N1CCOCC1,-0.6,25.3,0.1,10.5,6.4
CC(Sc1c[nH]c2ccccc12)C(=O)O (stereo not given),3.1,4.6,0.3,5.1,4.5
COc1cccc(/C(O)=C2/C(=O)C(=O)N(Cc3cccnc3)C2c2ccco2)c1 (stereo not given),2.2,14.0,0.0,6.0,0.0
Cc1onc(-c2ccccc2Cl)c1C(=O)OCn1nnc2ccccc2c1=O,2.1,-50.0*,1.1,1.1,-6.5
COc1ccc(OCC(=O)N2CCC(c3nc4ccccc4s3)CC2)cc1,4.9,-11.3,-0.1,-1.3,-0.8
CC(C)C[C@@H](CSc1ccccc1)N1CCN(CCc2ccccc2)CCC1=O,5.2,-3.8,-0.2,-2.4,5.9
Cc1ccc(CN2C3CCCC2CC(NC(=O)c2ccc(C)cc2)C3)cc1 (stereo not given),0.9,-67.9*,-1.4,0.8,-6.9
O=C(COC(=O)c1ccccc1C(=O)c1ccc(Cl)c([N+](=O)[O-])c1)NC1CCCCCC1,2.8,-34.5*,-0.8,-1.5,-4.5
COc1ccc(-c2cc(C(=O)NCCc3ccccc3)c3c(-c4ccccc4)[nH]nc3n2)cc1OC,4.4,2.3,-0.9,4.4,-1.2
O=C(NCC1CCN(Cc2cccc(Cl)c2)CC1)Nc1cc(Cl)ccc1Cl,18.5,11.8,2.4,-1.1,-0.6
COc1cc(/C=C2/C(=N)N3C(=NC2=O)SN=C3S(C)(=O)=O)ccc1OS(=O)(=O)c1ccccc1,1.0,-23.9,-0.1,-2.3,-2.4
Cc1ccc(-c2c(C#N)c(N)nc3c2CCCC3)o1,39.3*,24.1,0.0,4.1,-0.5
C/C(=N\N=C(N)N)c1cc(Cl)ccc1Cl,11.3,-44.6*,0.2,3.7,-12.8
O=C(OCCN1C(=O)c2cccc3c(N4CCOCC4)ccc(c23)C1=O)c1ccccc1Cl,167.4*,-24.9,0.3,12.3,24.2
O=C(COn1nnc2ccc(Cl)cc21)NCc1ccccc1,0.6,-34.5*,-0.2,-0.3,-8.7
CCOC(=O)c1c(NC(=O)C2CC(Cl)=CCC2C(=O)O)sc2c1CC(C)(C)OC2 (stereo not given),1.3,-3.2,-1.0,1.4,-1.2
O=C(OCC(=O)N1CCCCC1)c1cc2ccccc2cc1O,2.5,9.2,0.0,-2.5,3.8
COc1ccccc1COC(=O)Nc1c(C)nn(C)c1Cl,9.5,-43.4*,-0.4,-10.5,-7.9
Cc1ccc(-n2c(-c3ccncc3)n[nH]c2=S)c(C)c1,0.5,-8.7,0.1,-3.8,-0.9
Cc1cccc(/N=C/c2nc(-c3ccccc3Br)oc2O)n1,-3.4,-13.7,0.3,1.0,-1.2
CCOC(=O)c1ccc(NC(C)=O)c([N+](=O)[O-])c1,4.5,-0.7,0.2,-3.2,11.1
C[C@H](NC(=O)c1nc[nH]c1C(=O)NCc1ccccc1)c1ccccc1,1.1,-40.7*,1.0,-11.1,-4.2
Cc1ccccc1S(=O)(=O)Nc1cccnc1,0.5,1.4,-0.2,-1.0,-4.2
